Results published in PubChem BioAssay AID493035 (The Scripps Research Institute Molecular Screening Center, 2011).
The whole screen tested about 2,000 compounds, of which about 45 (2%) were called active.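 Rule for the calls: active = inhibition above the mean of all tested compounds plus 3 SD (cut at about 49% in these data); inactive = the rest.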 Only a selection was taken, and actives are over-represented in it overall.

What follows are compounds tested against Perilipin-5 (Homo sapiens) + 1-acylglycerol-3-phosphate O-acyltransferase ABHD5 (Homo sapiens) (UniProt Q00G26+Q8WTS1) (assay: ABHD5-PLIN5 interaction inhibitors, pilot screen, cell lysate, split luciferase complementation, luminescence, NIH validation set (AID 493035;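 note: 0% = DMSO only wells while the 100% control is not stated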)). Settings: split G. princeps luciferase complementation, lysates, 4 h; at 7.9 µM, active compounds read high.
Perilipin-5 (Homo sapiens) + 1-acylglycerol-3-phosphate O-acyltransferase ABHD5 (Homo sapiens), sequence (Q00G26 whole entry, looked up): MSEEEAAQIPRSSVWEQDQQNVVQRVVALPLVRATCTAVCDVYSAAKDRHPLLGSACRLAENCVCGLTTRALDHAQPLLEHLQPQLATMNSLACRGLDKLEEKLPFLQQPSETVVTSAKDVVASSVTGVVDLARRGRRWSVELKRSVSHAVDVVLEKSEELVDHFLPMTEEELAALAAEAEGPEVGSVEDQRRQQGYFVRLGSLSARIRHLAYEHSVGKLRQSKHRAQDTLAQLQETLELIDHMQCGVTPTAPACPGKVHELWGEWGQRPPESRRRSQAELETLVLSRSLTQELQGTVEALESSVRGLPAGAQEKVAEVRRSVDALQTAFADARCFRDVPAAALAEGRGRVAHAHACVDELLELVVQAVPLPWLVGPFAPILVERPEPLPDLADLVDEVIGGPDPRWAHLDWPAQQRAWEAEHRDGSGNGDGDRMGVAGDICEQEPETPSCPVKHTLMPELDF
Perilipin-5 (Homo sapiens) + 1-acylglycerol-3-phosphate O-acyltransferase ABHD5 (Homo sapiens), sequence (Q8WTS1 whole entry, looked up): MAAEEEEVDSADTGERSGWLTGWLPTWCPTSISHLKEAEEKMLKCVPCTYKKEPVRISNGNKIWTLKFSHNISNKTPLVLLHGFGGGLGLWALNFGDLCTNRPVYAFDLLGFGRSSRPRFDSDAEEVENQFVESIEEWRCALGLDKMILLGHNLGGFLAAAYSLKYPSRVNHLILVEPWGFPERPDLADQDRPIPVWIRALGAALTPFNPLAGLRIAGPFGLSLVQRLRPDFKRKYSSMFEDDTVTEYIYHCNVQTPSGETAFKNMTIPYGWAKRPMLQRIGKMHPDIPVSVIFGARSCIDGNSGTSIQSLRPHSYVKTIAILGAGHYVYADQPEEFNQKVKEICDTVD

Compound | inhibition
CCOC(=O)C1=C(C)NC(C)=C(C(=O)OC)C1c1cccc([N+](=O)[O-])c1 (stereo not drawn) | 3.99% (inactive)
COc1ccc2oc(=O)c(C(=O)N3CCN(c4ccccc4)CC3)cc2c1 | 9.11% (inactive)
COc1ccc(-c2nc(NC(C)=O)sc2-c2ccc(OC)cc2)cc1 | 2.96% (inactive)
CCN(CC)C(=O)c1sc(NC(=O)c2c(OC)cccc2OC)c(C#N)c1C | -4.18% (inactive)
CC12CCC(C(=O)N3CCc4ccccc43)(CC1=O)C2(C)C (stereo not drawn) | -4.02% (inactive)
COc1ccccc1CCn1cnc2c3cc(C)ccc3n(C)c2c1=O | 12.2% (inactive)
Nc1cccc(C(=O)O)c1 | -4.68% (inactive)
COc1ccc2cc(-c3nc4ccccc4n3C)c(=O)oc2c1 | -5.19% (inactive)
O=C(/C=C/c1ccc2c(c1)OCO2)c1ccccn1 | 55.7% (active)
O=C(/C=C/c1ccc(Cl)cc1)NCCc1ccccc1 | 1.1% (inactive)
O=C(c1cccnc1)N1N=C(C2CC2)CC1(O)C(F)(F)F (stereo not drawn) | 2.77% (inactive)
COc1ccccc1/C=C/C(=O)OCCN1CCOCC1 | -8.59% (inactive)
O=c1c(-c2ccc3c(c2)OCCO3)coc2cc(OC3OC(CO)C(O)C(O)C3O)ccc12 (stereo not drawn) | -6.25% (inactive)
CC(=Nc1ccccc1)C1=C(O)CCCC1=O | 0.34% (inactive)
COc1ccc(O)c(C2=Nc3ccccc3N=C(c3ccccc3)C2)c1 | -11.4% (inactive)
COc1cccc2c(=O)c(C/C=C(/C)Cl)c(C)[nH]c12 | -0.4% (inactive)
CC(C)N1C(=O)/C(=C\c2nc3ccccc3c(=O)[nH]2)c2ccccc21 | 64.9% (active)
O=c1nc2sc3ccccc3n2c(=O)n1-c1ccc(Cl)cc1 | 5.72% (inactive)
COc1ccc(CNCCC(c2ccc(F)cc2)c2ccc(OC(C)C)cc2)cc1OC (stereo not drawn) | -5.38% (inactive)
COc1ccc2c(c1)C=CC1(O2)N(CCO)c2ccccc2C1(C)C (stereo not drawn) | 50.9% (active)
O=C(c1ccccc1F)c1cc2c(cc1[N+](=O)[O-])OCCO2 | 2.64% (inactive)
CC12CCC(C(=O)N3CCCCC3)([C@H](Br)C1=O)C2(C)C (stereo partly drawn) | -4.77% (inactive)
COc1ccc(-c2nnc(-c3cc4c(ccc5ccccc54)oc3=O)o2)cc1 | 5.2% (inactive)
N#C/C(C(N)=O)=c1/ccc2c(c1)N1C3=C(CCCC3)CC3CCCCC31N=2 (stereo not drawn) | 25.4% (inactive)
CC(CN1c2ccccc2Sc2ccccc21)N(C)C (stereo not drawn) | -12.2% (inactive)

Compound | inhibition
O=C1c2ccccc2C2(c3ccccc3)NCCN12 (stereo not drawn) | 0.12% (inactive)
Cc1ccc2c(CC(=O)O)coc2c1 | -6.46% (inactive)
CSCCC(NC(=O)/C(=C/c1ccc2c(c1)OCO2)NC(=O)c1cccc([N+](=O)[O-])c1)C(=O)O (stereo not drawn) | 5.37% (inactive)
COc1cc(OC)c2c(C)c(Cl)c(=O)oc2c1 | -6.84% (inactive)
COc1ccc2nc(C)cc(Nc3ccccc3O)c2c1 | -5.57% (inactive)
O=C(/C=C/c1ccccc1)/C=C/c1ccccc1 | 92.3% (active)
CCS(=O)(=O)Nc1cc(OC)c(OC)cc1Cc1nccc2cc(OC)c(OC)cc12 | -5.76% (inactive)
Cc1[nH]c2ccccc2c1/C=C/c1nc2ccccc2c(=O)n1CCO | 8.95% (inactive)
COC(=O)C1=C(C)NC(C)=C([N+](=O)[O-])C1c1ccccc1C(F)(F)F (stereo not drawn) | -2.75% (inactive)
COc1ccc(CCn2c(C)nc3c(c(=O)c4ccccc4n3C)c2=O)cc1 | 11% (inactive)
CC1(C)c2ccccc2N2CC(=O)NC21/C=C/c1ccco1 (stereo not drawn) | 50.2% (active)
CC12COC3(C(=O)Nc4ccc(F)cc4)CC1CCC32C (stereo not drawn) | -5.49% (inactive)
O=C1CCCN1CCCn1cnc2c([nH]c3ccc(F)cc32)c1=O | 1.78% (inactive)
CCOC(=O)C(Cc1cc(C(C)=O)ccc1OC(C)C)C(=O)OCC | -3.49% (inactive)
c1ccc(Cn2ncc3c(Nc4ccccc4)ncnc32)cc1 | -6.21% (inactive)
CC(C)OC(=O)CC1C(=O)NCCN1C(=S)NC(=O)c1cccs1 (stereo not drawn) | -6.51% (inactive)
O=C(CN1C(=O)/C(=C/c2cccc(Br)c2)SC1=S)Nc1cccnc1 | 52% (active)
CCOC(=O)c1c(C)oc2cc(Br)c(OC(C)C(=O)OCC)cc12 (stereo not drawn) | -0.05% (inactive)
CC(=O)N(CCC(Cc1ccccc1)c1ccco1)Cc1ccco1 (stereo not drawn) | 39.1% (inactive)
Cc1ccc2c(c1)C(O)(CC(=O)/C=C/C=C/c1ccccc1)C(=O)N2 (stereo not drawn) | 24.3% (inactive)
CC(CCc1ccccc1)NC(=O)/C=C/c1ccccc1 (stereo not drawn) | 0.97% (inactive)
CC(=O)CCc1oc2ccccc2c1-c1ccccc1 | -0.95% (inactive)
Cc1nonc1CN(C)C(=O)c1ccc(OC2CCN(C(=O)c3cccnc3)CC2)cc1 | 2.15% (inactive)
C/C(=N/N1CCN(Cc2cccc3ccccc23)CC1)c1cccnc1 | -8.01% (inactive)
COc1cccc2cc(-c3ccccc3)c(=O)oc12 | -4.71% (inactive)

Compound | inhibition
COc1ccc(/C=C2\CCc3ccccc3C2=O)c(OC)c1OC | -7.62% (inactive)
CC(C)Cc1cc(C(=O)N2CCC(N3CCC(C(=O)N4CCCC4)CC3)CC2)n[nH]1 | -3.07% (inactive)
O=C1CCCCCN1Cc1ccccc1 | 9.82% (inactive)
COc1ccccc1C(CCN(Cc1ccccc1)C(C)=O)c1ccco1 (stereo not drawn) | 7.01% (inactive)
O=C(/C=C/c1ccc2c(c1)OCO2)NCc1ccc(F)cc1 | 1.71% (inactive)
c1cc(-c2ccncc2)ccn1 | -3.86% (inactive)
CSCCC(NC(C)=O)C(=O)Oc1ccc2c3c(c(=O)oc2c1)CCCC3 (stereo not drawn) | 1.97% (inactive)
C=CCC1(O)C(=O)N2C(=C1C(=O)N1CCOCC1)c1ccccc1CC2(C)C (stereo not drawn) | 0.31% (inactive)
Cc1ccc(S(=O)(=O)N2CCC(C(=O)N[C@@H](C)C(=O)NC3CCS(=O)(=O)C3)CC2)cc1 (stereo partly drawn) | -6.13% (inactive)
COc1ccc(/C=C2\CC/C(=C\c3ccc(OC)c(OC)c3)C2=O)cc1OC | 72.8% (active)
COc1c(C)cc(C(=O)C2CCCN(Cc3ccc(Oc4ncccn4)cc3)C2)cc1C (stereo not drawn) | -0.46% (inactive)
CC(C)CCOCC(=O)Nc1cccc(C(=O)O)c1 | -0.57% (inactive)
O=C(O)Cc1ccc(O)c(F)c1 | -5.48% (inactive)
COc1ccc(CN(CCC(c2ccccc2)c2ccc(OC(C)C)cc2)C(=O)CCl)cc1OC (stereo not drawn) | 67% (active)
COc1ccccc1C(=O)Oc1ccc2c(c1)O/C(=C\c1ccncc1)C2=O | 35.9% (inactive)
O=C(c1ccco1)N(CCC(c1ccccc1)c1ccco1)Cc1ccco1 (stereo not drawn) | 58.6% (active)
COc1ccc(Cc2noc(CN(C)CCN3CCc4ccccc4C3)n2)cc1OC | -5.39% (inactive)
COc1ccccc1-c1ccc(/C=C2/C=C(CC(C)C)OC2=O)o1 | 7.79% (inactive)
Cc1oc2c(C)c3oc(=O)c4c(c3cc2c1C)CCCC4 | 1.69% (inactive)
Nc1cc(-c2ccncc2)c[nH]c1=O | 75.3% (active)
CC(C)CN1CCN(Cc2ccc(C#CC(C)(C)O)cc2)CC1CCO (stereo not drawn) | 1.45% (inactive)
O=C(CN1CC[n+]2c(-c3cccs3)csc21)c1ccc(Br)cc1 | 51.8% (active)
O=C(O)CCSCCC(=O)O | 2.26% (inactive)
CCSC(SCC)[C@H](O)[C@@H](O)[C@H](O)[C@H](O)CO | -2.61% (inactive)
COc1ccc(NC(=O)C2CSC3c4ccccc4C(=O)N23)cc1 (stereo not drawn) | 4.85% (inactive)

Compound | inhibition
O=C(/C=C/c1ccco1)N1CCN(c2ccccc2)CC1 | 2.96% (inactive)
O=C(/C=C/Sc1ccccc1)c1ccccc1 | 85.6% (active)
CCn1c2ccccc2c2cc(CC(N)=O)ccc21 | -7.62% (inactive)
COc1ccccc1C(=O)Nc1cc2cc(Br)ccc2oc1=O | -7.35% (inactive)
CC12CCCCN1CCCc1c2[nH]c2ccccc12 (stereo not drawn) | 6.67% (inactive)
Cn1c(=O)oc2cc(S(=O)(=O)N3CCc4ccccc4C3)ccc21 | -0.05% (inactive)
CC(=O)Nc1ccc2[nH]c(C)c(CC=C(Cl)Cl)c(=O)c2c1 | -10.7% (inactive)
CCCCc1oc2ccccc2c1C(=O)c1cc(I)c(OCCN(CC)CC)c(I)c1 | -3.91% (inactive)
OC[C@@H](O)[C@@H](O[C@H]1O[C@H](CO)[C@@H](O)[C@H](O)[C@H]1O)[C@H](O)[C@@H](O)CO | -8.59% (inactive)
O=C(O)CCCCCCNC(=O)c1cncc(O)c1 | -6.1% (inactive)
CCCCC/C=C\C[C@H](O)/C=C/c1cccc(C[C@H](O)CCCCO)n1 | 62.8% (active)
C[C@]12CC[C@@H]3c4ccc(O)cc4C(=O)C[C@H]3[C@@H]1CC[C@@H]2O | 9.16% (inactive)
O=C(O)c1ccc(C(=O)C(=O)c2ccccc2)cc1 | -3.75% (inactive)
CC(C)=CCC(C)(C)/C=N/NC(N)=O | -11.2% (inactive)
Cc1ccc(S(=O)(=O)NC(=O)Nc2cc(C)ccc2F)cc1 | -7.32% (inactive)
COc1cc(/C=C(\C#N)C(=O)N2CCc3ccccc32)ccc1O | 50.3% (active)
C=CCn1c(SCC(=O)NC2CCCCC2)nc2ccccc2c1=O | -1.42% (inactive)
O=C(CCCN1C(=O)/C(=C\c2cccs2)SC1=S)Nc1ccccn1 | -1.47% (inactive)
O=C(CCCN1C(=O)/C(=C\c2cccc(Br)c2)SC1=S)Nc1cccnc1 | 28.1% (inactive)
COc1ccc(C(=O)COc2ccc(F)cc2)c(O)c1 | -6.5% (inactive)
O=C(/C=C/c1ccc2c(c1)OCCCO2)c1ccc2ccccc2c1O | 26.6% (inactive)
COc1ccc(C(=O)Oc2ccc3c(C)cc(=O)oc3c2C(C)=O)cc1 | 2.94% (inactive)
NC(=O)c1c(-c2ccccc2)oc2ccc(O)cc12 | -5.91% (inactive)
